The whole screen tested about 17,000 compounds, of which about 220 (1.3%) were called active.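 Rule for the calls: active = spot fluorescence over background significantly raised, with a chance value under 7% in all four replicate spots of the compound; inactive = the rest.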 Only a selection was taken, and actives are over-represented in it overall.
The compounds below were run against Nuclear factor NF-kappa-B p105 subunit (Homo sapiens) (UniProt P19838) (assay: small molecules binding NF-kappa-B p105/p50 – biochemical, small molecule microarray, anti-His fluorescence, primary screen (AID 624139);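 note: probe protein is his-tagged human p50 processed subunit at 1 µg/ml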).
Sequence of Nuclear factor NF-kappa-B p105 subunit (Homo sapiens) (P19838 1-433 limits assumed): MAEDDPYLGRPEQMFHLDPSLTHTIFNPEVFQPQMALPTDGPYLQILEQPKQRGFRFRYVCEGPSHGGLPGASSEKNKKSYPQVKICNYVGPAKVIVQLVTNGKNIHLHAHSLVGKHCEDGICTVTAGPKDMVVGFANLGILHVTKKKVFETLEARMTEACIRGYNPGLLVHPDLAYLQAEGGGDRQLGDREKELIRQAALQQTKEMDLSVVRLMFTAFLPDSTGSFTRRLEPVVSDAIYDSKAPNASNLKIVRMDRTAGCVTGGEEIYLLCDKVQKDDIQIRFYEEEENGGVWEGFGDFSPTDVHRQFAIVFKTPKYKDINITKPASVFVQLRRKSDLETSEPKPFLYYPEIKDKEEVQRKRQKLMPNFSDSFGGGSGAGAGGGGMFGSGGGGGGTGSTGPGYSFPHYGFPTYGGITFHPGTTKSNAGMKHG

Structure (SMILES) | outcome
O=C1O[C@H](c2ccccc2)[C@H](c2ccccc2)N2[C@H]1[C@@H](C(=O)N1CCN(c3ncccn3)CC1)[C@]1(C(=O)Nc3ccccc31)[C@H]2c1ccc(OCCO)cc1 | inactive
Cc1c(C(=O)NC(=S)NCc2cccnc2)oc2ccccc12 | inactive
C[C@H]1CCCCO[C@H](CN(C)C(=O)CCC(F)(F)F)[C@@H](C)CN([C@@H](C)CO)C(=O)c2cc(NC(=O)Cc3ccccc3)ccc2O1 | inactive
COc1ccc(CN(C)C[C@@H]2Oc3ccc(NC(=O)c4ccncc4)cc3CC(=O)N([C@H](C)CO)C[C@H]2C)cc1 | inactive
C[C@@H]1CCCCO[C@@H](CN(C)C)[C@@H](C)CN([C@H](C)CO)C(=O)c2cc(N(C)C)ccc2O1 | inactive
C[C@H]1CN([C@@H](C)CO)C(=O)CCCn2cc(nn2)CO[C@@H]1CN(C)S(=O)(=O)c1ccc(-n2cccn2)cc1 | inactive
Cc1ccc(S(=O)(=O)NCC(=O)N2CCN(c3ccccn3)CC2)cc1 | inactive
C[C@H](CO)N1C[C@H](C)[C@@H](CN(C)CC2CC2)Oc2ccc(NC(=O)Nc3ccccc3)cc2CC1=O | inactive
C=CCn1c(=O)c(C(=O)NCc2ccccn2)c(O)c2ccccc21 | inactive
Cc1cc(C)cc(Oc2c(C(F)(F)F)oc3cc(OCC(=O)O)ccc3c2=O)c1 | active
O=c1c(-c2ccc(O[C@@H]3O[C@H](CO)[C@@H](O)[C@H](O)[C@H]3O)cc2)coc2c([C@@H]3O[C@H](CO)[C@@H](O)[C@H](O)[C@H]3O)c(O)cc(O)c12 | inactive
CC(C)NC(=O)Nc1ccc2c(c1)C(=O)N([C@@H](C)CO)C[C@H](C)[C@@H](CN(C)Cc1ccc(C(=O)O)cc1)OCCCC[C@H](C)O2 | inactive
Cc1ccc(S(=O)(=O)N2CCCC2C(=O)NCCO)cc1 (stereo not given) | inactive
C[C@@H]1CCCCO[C@@H](CN(C)Cc2ccccc2)[C@H](C)CN([C@H](C)CO)C(=O)c2cc(NS(=O)(=O)c3cccs3)ccc2O1 | inactive
C[C@@H]1CCCCO[C@@H](CN(C)S(=O)(=O)c2ccccc2)[C@@H](C)CN([C@@H](C)CO)C(=O)c2cc(NS(=O)(=O)c3cn(C)cn3)ccc2O1 | inactive
C[C@@H]1CCCCO[C@H](CN(C)C(=O)NC2CCCCC2)[C@H](C)CN([C@@H](C)CO)C(=O)c2cc(NC(=O)C3CCCCC3)ccc2O1 | active
Cc1noc(C)c1S(=O)(=O)N(C)C[C@H]1OCCCC[C@@H](C)Oc2ccc(NC(=O)CCCN(C)C)cc2C(=O)N([C@H](C)CO)C[C@@H]1C | inactive
CC(C)NC(=O)Nc1ccc2c(c1)C(=O)N([C@H](C)CO)C[C@H](C)[C@H](CN(C)C(=O)CCC(F)(F)F)OCCCC[C@H](C)O2 | inactive
Cc1nc(SCC(=O)N2c3ccccc3Sc3ccccc32)nc2c1CCCC2 | inactive
C[C@@H]1CCCCO[C@H](CN(C)C(=O)CCCN(C)C)[C@H](C)CN([C@@H](C)CO)C(=O)c2cc(NS(=O)(=O)c3ccccc3)ccc2O1 | inactive
CCOC(=O)c1nnn(-c2nonc2-n2cccc2)c1CN1CCOCC1 | inactive
C=CC[C@]1(C(=O)NCC(O)CO)N=C(c2ccc(OCCCO)cc2)O[C@H]1c1ccccc1 (stereo not given in full) | inactive
C[C@H](CO)N1C[C@H](C)[C@@H](CN(C)S(=O)(=O)c2cn(C)cn2)Oc2ccc(N(C)C)cc2CC1=O | inactive
CC(C)NC(=O)Nc1ccc2c(c1)C(=O)N([C@@H](C)CO)C[C@@H](C)[C@H](CN(C)C(=O)Cc1ccccc1)OCCCC[C@H](C)O2 | inactive

Structure (SMILES) | outcome
CCCN(C)C[C@@H]1Oc2ncc(C#Cc3ccccc3)cc2C(=O)N([C@H](C)CO)C[C@@H]1C | inactive
C[C@@H]1CN([C@H](C)CO)C(=O)Cc2cc(NC(=O)CCCN(C)C)ccc2O[C@@H]1CN(C)S(=O)(=O)c1cccs1 | inactive
C[C@H](CO)N1C[C@H](C)[C@@H](CN(C)C(=O)Nc2ccccc2)Oc2ccc(N(C)C)cc2C1=O | inactive
C[C@@H]1CN([C@@H](C)CO)C(=O)c2cccc(NC(=O)Nc3ccc(F)cc3)c2O[C@H]1CN(C)C(=O)Nc1ccc(F)cc1 | inactive
C[C@H]1CN([C@@H](C)CO)C(=O)CCCn2nncc2CO[C@@H]1CN(C)Cc1ccc(Oc2ccccc2)cc1 | inactive
Cc1noc(C)c1S(=O)(=O)N(C)C[C@@H]1OCCCC[C@H](C)Oc2ccc(NC(=O)NC(C)C)cc2C(=O)N([C@H](C)CO)C[C@@H]1C | inactive
C[C@@H]1CCCCO[C@@H](CN(C)Cc2ccncc2)[C@H](C)CN([C@@H](C)CO)C(=O)c2cc(NS(=O)(=O)c3ccccc3)ccc2O1 | inactive
CC(C)NC(=O)N(C)C[C@H]1OCCCC[C@H](C)Oc2ccc(NC(=O)CCCN(C)C)cc2C(=O)N([C@@H](C)CO)C[C@H]1C | inactive
C[C@H](CO)N1C[C@H](C)[C@@H](CN(C)Cc2ccc3c(c2)OCO3)Oc2ccc(NC(=O)Nc3ccc(F)cc3)cc2C1=O | inactive
CC(=O)OC[C@H]1O[C@@H](Oc2c(-c3ccc(O)c(O)c3)oc3cc(O)cc(O)c3c2=O)[C@H](O)[C@@H](O)[C@@H]1O | inactive
COc1cccc(OC)c1C(=O)NC(=S)NCc1ccco1 | inactive
C[C@H]1CN([C@@H](C)CO)C(=O)c2cccc(NC(=O)Nc3ccc(C(F)(F)F)cc3)c2O[C@H]1CN(C)C(=O)NC1CCCCC1 | active
C[C@@H]1CCCCO[C@H](CN(C)Cc2ccncc2)[C@H](C)CN([C@H](C)CO)C(=O)c2cc(NC(=O)Nc3ccccc3)ccc2O1 | inactive
OC(COc1ccc2ccccc2c1)Cn1cncn1 (stereo not given) | inactive
Cc1sc2nc(SCC(=O)Nc3ccccc3C(F)(F)F)nc(N)c2c1C | inactive
CC(C)NC(=O)N(C)C[C@@H]1OCCCC[C@@H](C)Oc2ccc(NC(=O)Nc3ccccc3)cc2C(=O)N([C@H](C)CO)C[C@@H]1C | inactive
C[C@@H]1CCCCO[C@@H](CN(C)C(=O)Nc2ccccc2)[C@@H](C)CN([C@H](C)CO)C(=O)c2cc(NC(=O)Nc3ccc(F)cc3)ccc2O1 | inactive
COc1ccc(C)cc1S(=O)(=O)N(C)CC(=O)Nc1ccccc1SC | inactive
COC(=O)c1c(NC(=O)c2cc(-c3ccccn3)nc3c(C)cc(C)cc23)sc(C)c1C | inactive
C[C@@H]1CCCCO[C@@H](CN(C)Cc2ccncc2)[C@H](C)CN([C@H](C)CO)C(=O)c2cc(N(C)C)ccc2O1 | inactive
Cc1ccc(N(C(=O)COc2ccccc2[N+](=O)[O-])C2C=CS(=O)(=O)C2)cc1 (stereo not given) | inactive
Cc1noc(C)c1S(=O)(=O)Nc1ccc2c(c1)C(=O)N([C@@H](C)CO)C[C@H](C)[C@@H](CN(C)C)OCCCC[C@@H](C)O2 | inactive
C#Cc1ccc([C@H]2C=C(C(=O)O)O[C@@H](OCC)[C@@H]2CCCO)cc1 | inactive
Cc1noc(C)c1S(=O)(=O)Nc1ccc2c(c1)CC(=O)N([C@H](C)CO)C[C@@H](C)[C@@H](CN(C)C)O2 | inactive

Structure (SMILES) | outcome
CNC[C@H]1Oc2ccc(NC(=O)Nc3ccc(F)cc3)cc2C(=O)N([C@@H](C)CO)C[C@@H]1C | inactive
C[C@@H]1CCCCO[C@@H](CN(C)C(=O)Cc2ccccc2)[C@H](C)CN([C@@H](C)CO)C(=O)c2cc(NC(=O)Nc3ccc(F)cc3)ccc2O1 | active
Cc1ccc(N(C(C)C(=O)Nc2ccc(Br)cc2F)S(C)(=O)=O)cc1C (stereo not given) | inactive
C=C(CC/C=C(\C)C(=O)O)C1(O)CC=C(C)CC1 (stereo not given) | inactive
COc1ccc(C)cc1NC(=O)NCCc1ccc(OC)c(OC)c1 | inactive
C[C@@H]1CN([C@@H](C)CO)C(=O)c2cc(NC(=O)C3CCCCC3)ccc2O[C@@H](C)CCCCO[C@@H]1CN(C)C(=O)Nc1ccccc1 | inactive
C[C@H](CO)N1C[C@H](C)[C@@H](CN(C)C(=O)Nc2cccc3ccccc23)Oc2c(NS(=O)(=O)c3ccccc3)cccc2C1=O | inactive
C[C@@H]1CCCCO[C@H](CN(C)C(=O)Nc2ccccc2)[C@H](C)CN([C@@H](C)CO)C(=O)c2cc(N(C)C)ccc2O1 | inactive
C[C@H]1CN([C@@H](C)CO)C(=O)Cc2cc(NS(C)(=O)=O)ccc2O[C@@H]1CN(C)S(=O)(=O)c1cccs1 | inactive
CC(C)NC(=O)N(C)C[C@H]1OCCCC[C@H](C)Oc2ccc(NC(=O)CCC(F)(F)F)cc2C(=O)N([C@@H](C)CO)C[C@@H]1C | inactive
O=C1O[C@@H](c2ccccc2)[C@@H](c2ccccc2)N2[C@@H](c3ccccc3OCCO)[C@]3(C(=O)Nc4ccccc43)[C@@H](C(=O)N3CCCCCCC3)[C@H]12 | inactive
C[C@@H]1CN([C@H](C)CO)C(=O)Cc2cc(NC(=O)C3CC3)ccc2O[C@H]1CN(C)Cc1ccc2c(c1)OCO2 | inactive
Cc1cc(O)c2c(c1)C(=O)OC2c1c(O)cccc1O (stereo not given) | inactive
C[C@H](CO)N1C[C@H](C)[C@@H](CN(C)Cc2ccncc2)Oc2ccc(NC(=O)Nc3ccccc3)cc2C1=O | inactive
CCOC(=O)Cc1csc(NC(=O)c2sc3cccc(F)c3c2Cl)n1 | inactive
Cc1noc(C)c1NC(=O)N(C)C[C@@H]1OCCCC[C@H](C)Oc2ccc(NC(=O)CCC(F)(F)F)cc2C(=O)N([C@@H](C)CO)C[C@@H]1C | inactive
Cc1ccc(C)c(NC(=O)CCC(=O)O)c1 | inactive
C[C@@H]1CN([C@H](C)CO)C(=O)Cc2cc(NC(=O)C3CC3)ccc2O[C@H]1CN(C)Cc1ccc(Cl)c(Cl)c1 | active
Cc1noc(C)c1S(=O)(=O)Nc1ccc2c(c1)C(=O)N([C@H](C)CO)C[C@H](C)[C@@H](CN(C)C(=O)CCC(F)(F)F)OCCCC[C@H](C)O2 | inactive
O=C1c2ccccc2C(=O)N1CCCn1c2ccccc2c2nc3ccc([N+](=O)[O-])cc3cc21 | inactive
Cc1noc(C)c1S(=O)(=O)Nc1ccc2c(c1)CC(=O)N([C@@H](C)CO)C[C@@H](C)[C@@H](CN(C)C(=O)Nc1ccc(C(F)(F)F)cc1)O2 | inactive
C[C@@H]1CCCCO[C@H](CN(C)C)[C@H](C)CN([C@@H](C)CO)C(=O)c2cc(NC(=O)Cc3ccccc3)ccc2O1 | inactive

Source: PubChem BioAssay AID624139 (Broad Institute, 2012)
